This is an account of results in ChEMBL document CHEMBL3988442, “University of Dundee, Small-Polar-MMV Screening Library” (2021).

Holding throughout (parameters): scale not given: direction of the effect not stated beside the values
Test [1] concerns the target Protein translocase subunit SecA (Escherichia coli (strain K12)) (UniProt P10408). Put plainly: Assay to Identify E. coli SecA ATPase Inhibitors. To be noted: 30 µM. The class given is functional.
For test [2], the target named is T1, Ubiquitin-activating enzyme e1, putative (Leishmania donovani (strain BPK282A1)) (UniProt E9BSI1).
T1 sequence (whole entry): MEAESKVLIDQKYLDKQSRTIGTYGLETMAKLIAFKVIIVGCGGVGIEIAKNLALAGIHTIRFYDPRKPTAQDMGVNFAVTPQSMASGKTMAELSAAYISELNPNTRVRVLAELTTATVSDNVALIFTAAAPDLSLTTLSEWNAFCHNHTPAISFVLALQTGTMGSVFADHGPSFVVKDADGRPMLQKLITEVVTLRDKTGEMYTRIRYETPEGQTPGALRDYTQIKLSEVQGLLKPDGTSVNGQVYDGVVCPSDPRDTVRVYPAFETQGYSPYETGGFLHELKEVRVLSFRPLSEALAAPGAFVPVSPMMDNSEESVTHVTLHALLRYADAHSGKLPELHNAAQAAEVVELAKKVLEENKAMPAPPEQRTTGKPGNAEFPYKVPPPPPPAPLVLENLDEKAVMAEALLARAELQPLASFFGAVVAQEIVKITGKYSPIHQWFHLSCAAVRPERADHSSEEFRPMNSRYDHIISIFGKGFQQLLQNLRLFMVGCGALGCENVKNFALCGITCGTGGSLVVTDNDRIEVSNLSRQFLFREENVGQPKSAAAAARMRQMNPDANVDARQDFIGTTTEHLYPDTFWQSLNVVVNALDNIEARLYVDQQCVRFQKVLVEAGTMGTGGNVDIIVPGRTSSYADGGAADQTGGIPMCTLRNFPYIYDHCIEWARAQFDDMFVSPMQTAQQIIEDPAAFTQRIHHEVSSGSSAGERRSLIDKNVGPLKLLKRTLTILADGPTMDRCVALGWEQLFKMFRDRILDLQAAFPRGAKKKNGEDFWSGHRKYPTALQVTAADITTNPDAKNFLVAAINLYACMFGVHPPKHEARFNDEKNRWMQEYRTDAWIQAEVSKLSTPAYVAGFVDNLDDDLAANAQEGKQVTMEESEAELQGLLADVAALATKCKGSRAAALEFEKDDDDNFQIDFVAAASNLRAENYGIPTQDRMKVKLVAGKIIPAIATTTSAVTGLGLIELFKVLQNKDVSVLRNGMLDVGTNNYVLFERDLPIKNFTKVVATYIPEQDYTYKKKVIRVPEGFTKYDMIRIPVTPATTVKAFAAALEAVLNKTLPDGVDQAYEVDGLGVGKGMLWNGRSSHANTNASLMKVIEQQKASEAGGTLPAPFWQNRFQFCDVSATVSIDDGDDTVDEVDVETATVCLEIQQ
The test is described as follows: Leishmania donovani Ubiquitin Activating Enzyme (LdE1). The class given is functional. To be noted: 30 µM.

For test [3], the target named is AMP-activated protein kinase, AMPK (Homo sapiens) (UniProt P54646+O43741+P54619+Q9UGJ0+Q9Y478+Q13131+Q9UGI9). The test is described as follows: AMP-dependent Kinase enzyme assay. An in vitro enzyme assay that detects ADP turnover that is directly proportional to AMPK activity. This uses naive AMPK that is activated during the assay with MK-8722. The class given is functional. The following applies: 30 µM.

Test [4] concerns the target Sialic acid-binding Ig-like lectin 9 (Homo sapiens) (UniProt Q9Y336). The test is described as follows: Hs-Siglec9 ALPHAscreen SOP 20170721. To be noted: 10 µM. Background: Bead proximity is the source of the signal in Alpha formats.
A further test has as its system Trypanosoma cruzi. The test is described as follows: Trypanosoma cruzi phosphomannomutase and mannose-1-phosphate guanylyltransferase assay. The class given is functional. To be noted: 10 µM.
Test [5] deals with T2, Arginase-2, mitochondrial (Homo sapiens) (UniProt P78540).
T2 sequence (whole entry): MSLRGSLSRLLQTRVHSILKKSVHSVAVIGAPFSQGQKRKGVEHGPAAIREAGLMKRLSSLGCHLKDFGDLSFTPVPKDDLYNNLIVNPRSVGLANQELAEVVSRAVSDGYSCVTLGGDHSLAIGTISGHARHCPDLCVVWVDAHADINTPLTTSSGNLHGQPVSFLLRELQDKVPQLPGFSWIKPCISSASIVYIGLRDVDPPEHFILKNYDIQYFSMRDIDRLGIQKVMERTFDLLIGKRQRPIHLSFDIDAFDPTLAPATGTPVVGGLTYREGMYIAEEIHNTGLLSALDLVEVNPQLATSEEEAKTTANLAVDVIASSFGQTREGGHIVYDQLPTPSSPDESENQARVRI
The test is described as follows: in vitro enzyme assay to detect the production of urea directly proportional to the activity of Arginase II. Note: in the data most compounds retested in dose-response had high values. The class given is functional. To be noted: 33.3 µM.

Test [6] addresses T3, Proteasome subunit beta (Trypanosoma cruzi) (UniProt O96673).
T3 sequence (whole entry): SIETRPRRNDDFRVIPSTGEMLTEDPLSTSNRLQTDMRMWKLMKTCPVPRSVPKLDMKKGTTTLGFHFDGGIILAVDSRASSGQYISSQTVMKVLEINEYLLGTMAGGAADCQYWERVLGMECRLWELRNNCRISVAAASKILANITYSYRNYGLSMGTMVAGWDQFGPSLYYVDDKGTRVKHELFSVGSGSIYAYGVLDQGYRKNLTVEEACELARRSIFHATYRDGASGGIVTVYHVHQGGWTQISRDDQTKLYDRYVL
Put plainly: Trypanosoma cruzi proteasome chymotrypsin-like activity (TcProtChymo) assay. Note: in the data most compounds retested in dose-response had high values. The class given is functional. To be noted: 9.37 µM.

The species named for another test is Homo sapiens. Put plainly: To identify inhibition of the IFN signalling (Jak-Stat) pathway via expression of an eGFP reporter gene under the control of an IFN-stimulated response element (ISRE) containing MxA promoter. The class given is functional. The following applies: 30 µM.
The target in test [7] is T4, Tyrosyl-tRNA synthetase, putative (Trypanosoma cruzi (strain CL Brener)) (UniProt Q4DSP6).
T4 sequence (whole entry): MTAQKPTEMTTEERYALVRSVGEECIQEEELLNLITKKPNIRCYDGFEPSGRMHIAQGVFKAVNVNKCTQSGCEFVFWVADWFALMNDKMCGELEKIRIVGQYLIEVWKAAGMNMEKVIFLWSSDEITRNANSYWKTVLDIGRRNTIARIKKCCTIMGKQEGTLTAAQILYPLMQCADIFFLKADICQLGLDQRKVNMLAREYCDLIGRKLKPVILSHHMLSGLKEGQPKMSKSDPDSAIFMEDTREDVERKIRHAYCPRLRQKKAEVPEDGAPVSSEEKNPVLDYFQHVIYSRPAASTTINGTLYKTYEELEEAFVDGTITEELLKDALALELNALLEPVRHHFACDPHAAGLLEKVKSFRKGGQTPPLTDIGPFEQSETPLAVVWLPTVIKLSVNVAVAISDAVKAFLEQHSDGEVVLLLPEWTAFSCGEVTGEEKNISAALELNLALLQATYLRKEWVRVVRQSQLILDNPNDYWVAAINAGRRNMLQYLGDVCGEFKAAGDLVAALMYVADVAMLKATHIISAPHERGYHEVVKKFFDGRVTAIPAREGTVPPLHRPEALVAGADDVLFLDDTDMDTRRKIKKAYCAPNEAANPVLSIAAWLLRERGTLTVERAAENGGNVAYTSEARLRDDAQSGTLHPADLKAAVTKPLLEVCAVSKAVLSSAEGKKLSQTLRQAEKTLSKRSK
Put plainly: Trypanosoma cruzi tyrosyl tRNA synthetase (TcYRS) _High Tyrosine SOP. Note: in the data most compounds retested in dose-response had high values. The class given is functional. The following applies: 30 µM.

In test [8] the target is T4, Tyrosyl-tRNA synthetase, putative (Trypanosoma cruzi (strain CL Brener)). The test is described as follows: Trypanosoma cruzi tyrosyl tRNA synthetase (TcYRS) SOP. The class given is functional. The following applies: 30 µM.
Test [9] addresses Chromo domain-containing protein 1 (Saccharomyces cerevisiae (strain ATCC 204508 / S288c) (Baker's yeast)) (UniProt P32657). The test is described as follows: ScCHD-1 Enzyme Inhibition Assay. Note: in the data most compounds retested in dose-response had high values. The class given is functional. To be noted: 30 µM.

For some of these results: Entries with a potency or affinity are not part of this list.

Sialic acid-binding Ig-like lectin 9 (Homo sapiens), sequence (Q9Y336 whole entry): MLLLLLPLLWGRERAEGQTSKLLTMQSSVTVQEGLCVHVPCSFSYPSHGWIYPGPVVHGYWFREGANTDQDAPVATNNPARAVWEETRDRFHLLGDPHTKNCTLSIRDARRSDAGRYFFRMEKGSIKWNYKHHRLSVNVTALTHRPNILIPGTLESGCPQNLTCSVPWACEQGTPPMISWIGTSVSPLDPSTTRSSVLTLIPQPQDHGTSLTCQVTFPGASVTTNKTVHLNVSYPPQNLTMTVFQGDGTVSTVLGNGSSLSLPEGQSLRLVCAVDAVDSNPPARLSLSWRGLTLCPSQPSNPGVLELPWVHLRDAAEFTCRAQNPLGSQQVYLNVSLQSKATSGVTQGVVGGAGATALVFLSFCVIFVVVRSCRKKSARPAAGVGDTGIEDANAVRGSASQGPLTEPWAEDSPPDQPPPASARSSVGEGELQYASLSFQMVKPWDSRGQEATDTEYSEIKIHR
Chromo domain-containing protein 1 (Saccharomyces cerevisiae (strain ATCC 204508 / S288c) (Baker's yeast)), sequence (P32657 whole entry, the tested form may be a part): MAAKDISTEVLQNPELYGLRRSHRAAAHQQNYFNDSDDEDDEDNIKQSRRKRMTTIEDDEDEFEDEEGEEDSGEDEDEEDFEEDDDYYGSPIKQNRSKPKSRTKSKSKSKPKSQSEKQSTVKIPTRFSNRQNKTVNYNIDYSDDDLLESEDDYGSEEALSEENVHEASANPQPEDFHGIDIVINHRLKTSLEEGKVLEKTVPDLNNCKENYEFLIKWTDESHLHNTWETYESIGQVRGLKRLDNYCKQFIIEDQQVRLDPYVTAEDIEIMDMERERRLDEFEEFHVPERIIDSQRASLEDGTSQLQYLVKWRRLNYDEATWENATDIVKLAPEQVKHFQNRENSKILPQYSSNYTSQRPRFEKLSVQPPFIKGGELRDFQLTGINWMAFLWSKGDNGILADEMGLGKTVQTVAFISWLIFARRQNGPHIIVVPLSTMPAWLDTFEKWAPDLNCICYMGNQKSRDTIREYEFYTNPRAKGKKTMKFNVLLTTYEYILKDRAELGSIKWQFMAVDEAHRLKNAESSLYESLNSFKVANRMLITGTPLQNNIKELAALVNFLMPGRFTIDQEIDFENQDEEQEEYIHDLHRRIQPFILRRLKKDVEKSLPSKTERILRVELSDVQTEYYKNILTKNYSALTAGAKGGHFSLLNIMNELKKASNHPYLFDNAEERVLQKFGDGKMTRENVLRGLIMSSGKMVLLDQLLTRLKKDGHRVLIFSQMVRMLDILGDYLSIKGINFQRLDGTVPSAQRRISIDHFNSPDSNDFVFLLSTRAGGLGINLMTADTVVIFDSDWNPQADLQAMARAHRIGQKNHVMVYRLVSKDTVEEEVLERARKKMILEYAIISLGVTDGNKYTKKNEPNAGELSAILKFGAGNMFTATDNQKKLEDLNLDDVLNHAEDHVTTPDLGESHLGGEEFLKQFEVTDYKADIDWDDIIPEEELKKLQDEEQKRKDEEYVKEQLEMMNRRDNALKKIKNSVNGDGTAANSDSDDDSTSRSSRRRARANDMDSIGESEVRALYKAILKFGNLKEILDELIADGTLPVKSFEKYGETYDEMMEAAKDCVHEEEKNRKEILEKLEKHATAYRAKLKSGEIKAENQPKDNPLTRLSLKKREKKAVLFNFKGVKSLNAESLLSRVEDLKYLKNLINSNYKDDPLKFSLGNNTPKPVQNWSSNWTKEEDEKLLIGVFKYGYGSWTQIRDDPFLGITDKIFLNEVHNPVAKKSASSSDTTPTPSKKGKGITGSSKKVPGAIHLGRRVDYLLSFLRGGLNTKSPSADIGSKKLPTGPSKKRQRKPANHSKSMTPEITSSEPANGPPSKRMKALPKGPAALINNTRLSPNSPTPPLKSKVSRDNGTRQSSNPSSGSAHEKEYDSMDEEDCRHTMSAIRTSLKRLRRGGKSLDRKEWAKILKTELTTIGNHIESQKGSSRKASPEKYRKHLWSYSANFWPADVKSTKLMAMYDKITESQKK
Protein translocase subunit SecA (Escherichia coli (strain K12)), sequence (P10408 whole entry): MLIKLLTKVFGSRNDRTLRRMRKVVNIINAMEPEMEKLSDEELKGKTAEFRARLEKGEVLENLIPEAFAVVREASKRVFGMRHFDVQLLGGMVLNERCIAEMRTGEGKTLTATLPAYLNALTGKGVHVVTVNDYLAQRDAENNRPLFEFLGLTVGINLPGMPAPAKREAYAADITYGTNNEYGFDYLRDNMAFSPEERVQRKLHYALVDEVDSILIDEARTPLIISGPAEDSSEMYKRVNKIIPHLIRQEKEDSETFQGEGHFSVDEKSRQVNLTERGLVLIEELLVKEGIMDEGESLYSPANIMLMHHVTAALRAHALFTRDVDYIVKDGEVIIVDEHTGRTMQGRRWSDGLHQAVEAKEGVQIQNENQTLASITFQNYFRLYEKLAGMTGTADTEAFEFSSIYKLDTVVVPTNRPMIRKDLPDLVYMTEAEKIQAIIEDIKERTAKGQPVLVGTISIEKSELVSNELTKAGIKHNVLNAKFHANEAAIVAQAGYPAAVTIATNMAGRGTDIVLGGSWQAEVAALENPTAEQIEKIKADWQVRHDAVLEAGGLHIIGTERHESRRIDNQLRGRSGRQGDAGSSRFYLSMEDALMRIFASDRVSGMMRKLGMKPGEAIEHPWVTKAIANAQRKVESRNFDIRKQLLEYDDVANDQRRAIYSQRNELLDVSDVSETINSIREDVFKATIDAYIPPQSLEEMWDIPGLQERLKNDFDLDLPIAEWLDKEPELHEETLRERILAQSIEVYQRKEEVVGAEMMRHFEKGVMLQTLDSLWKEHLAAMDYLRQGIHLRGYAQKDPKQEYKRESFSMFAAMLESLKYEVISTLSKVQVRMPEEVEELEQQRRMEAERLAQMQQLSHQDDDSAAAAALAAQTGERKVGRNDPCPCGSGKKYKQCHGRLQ

Turning to `Cc1cnn(Cc2cc(F)ccc2F)c1NC(=O)NC1CC1`, the Percent Effect in test [1] was -4.44%; in test [2], 16%; in test [3], -4.15%; in test [4], 41.4%; in the test on Trypanosoma cruzi it was 5.94%; in test [5], 29.7%. Further, the Percent Effect in test [6] was 15.5%; in the test listed under Homo sapiens, 10.9%; in test [7], -16.9%; in test [8] it was 21%; in test [9], -4.35%.

Turning to `CCN1CCN(S(=O)(=O)c2ncn(C)c2Cl)CC1`, the Percent Effect was -6.34% in [1]; 6.94% in [2]; -0.0263% in test [3]; 3.04% in test [4]; -3.79% in the test with Trypanosoma cruzi; 1.77% in [5]. For the same compound, the Percent Effect was 21.4% in [6]; 6.76% in the test listed under Homo sapiens; 1.05% in [7]; 10.3% in [8]; -1.92% in test [9].

Regarding `Cc1nn(C)c(Cl)c1C1CCCN1C(=O)c1cc[nH]n1` (stereo unspecified), the Percent Effect in test [1] is -1.54%; in [2] it was 2.7%; in test [3] it was -1.34%; in test [4], 13.1%; with Trypanosoma cruzi it was 2.74%; in [5], -2%. Also, the Percent Effect in test [6] is 8.83%; in the test listed under Homo sapiens it was -3.1%; in [7], 2.46%; in test [8] it was 11.1%; in test [9], -9.56%.

On to `CCCN(C)C(=O)c1ccc2c(c1)[nH]c(=O)n2CCOCC`, for which the Percent Effect is -5.32% in test [1]; 2.7% in test [2]; -7.14% in [3]; 42% in [4]; 8.11% with Trypanosoma cruzi; 2.38% in test [5]. Also, the Percent Effect in test [6] was 9.65%; in the test listed under Homo sapiens, -3.55%; in test [7], 2.65%; in test [8], 17.1%; in test [9] it was -9.7%.

As for `CC(CNC(=O)N1CCN(c2cnccn2)CC1)Cc1cccs1` (stereo unspecified), the Percent Effect was -2.51% in [1]; 2.7% in test [2]; 6.5% in [3]; 15.7% in [4]; -1.95% in the test with Trypanosoma cruzi; -1.67% in [5]. Also, the Percent Effect in test [6] was 10.6%; in the test listed under Homo sapiens, -1.65%; in [7], 0.99%; in test [8], -6.1%; in [9], 0.413%.

As for `O=C(c1cccn1Cc1cccs1)N1CCN(C2CC2)CC1`, the Percent Effect in [1] was -4.51%; in test [2] it was 0%; in test [3], 3.71%; in [4], 11%; in the test with Trypanosoma cruzi, 8.05%; in [5] it was 0%. Besides, the Percent Effect in [6] was 11.3%; in the test filed under Homo sapiens it was -0.305%; in test [7], 6.8%; in test [8] it was 14.6%; in test [9], -8.6%.

As to `CN1CCN(C(=O)c2cncc(CC3CCCN(C)C3)c2)CC1` (stereo unspecified), the Percent Effect in test [1] is -3.41%; in test [2], 9.46%; in test [3], 5.47%; in [4] it was 12%; with Trypanosoma cruzi, -8.3%; in test [5], -7.66%. For the same compound, the Percent Effect was 12% in [6]; 15.9% in the test listed under Homo sapiens; 1.07% in [7]; 1.3% in [8]; -9.97% in [9].

For `CC(C)(C)c1ncc(C(=O)NCCNC(=O)c2ccccc2)s1`, the Percent Effect in [1] is -3.42%; in [2], 21.1%; in test [3] it was -4.68%; in test [4], 1.92%; with Trypanosoma cruzi it was -3.64%; in test [5], 0.36%. For the same compound, the Percent Effect in test [6] is 10.7%; in the test listed under Homo sapiens, 12.2%; in test [7] it was 7.39%; in test [8], 18.5%; in test [9] it was -4.66%.

Regarding `O=C(CN1CC(n2cccn2)C1)NCCc1c[nH]c2ccccc12`, the Percent Effect in test [1] is -3.91%; in test [2], -2.7%; in test [3], 143%; in [4], 3.66%; with Trypanosoma cruzi, 2.69%; in test [5], -0.924%. In addition, the Percent Effect in [6] is -4.13%; in the test filed under Homo sapiens, 10.4%; in test [7], 0.99%; in test [8] it was 11%; in [9], 7.61%.

With `Cn1cc(CN2CC[C@H]3C[C@H](c4nc(C5CC5)cs4)O[C@@H]3C2)cn1`, the Percent Effect was -0.2% in test [1]; 18.2% in test [2]; -0.28% in test [3]; 13.1% in test [4]; 6.59% in the test on Trypanosoma cruzi; -9.65% in test [5]. For the same compound, the Percent Effect in test [6] was 10.8%; in the test filed under Homo sapiens, 12.1%; in test [7] it was 4.3%; in [8], 16.1%; in test [9], -1.85%.

As for `O=C(c1cccc(S(=O)(=O)NCCCc2ccco2)c1)N1CCOCC1`, the Percent Effect is -4.29% in test [1]; 2.74% in [2]; 6.53% in test [3]; -4.06% in test [4]; 1.37% in the test with Trypanosoma cruzi; 1.82% in test [5]. In addition, the Percent Effect was 5.86% in test [6]; -5.12% in the test listed under Homo sapiens; 7.53% in test [7]; 15% in [8]; -2.3% in test [9].
